Test results as given in PubChem BioAssay AID743342 (Broad Institute, 2014).
Results with a measured potency or affinity are listed apart. Activity calls are given as the source filed them.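 The calls were made as follows: active = every replicate test run was called active, each showing a signal decrease within twice the top valid dose; inconclusive = replicate test runs disagree on the call; inactive = every test run inactive, including signal moving upward.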

Test system: Drosophila bursicon receptor LGR2 (rickets)
Experiment: inhibition of bursicon-driven LGR2 cAMP signaling – cell-based, HEK293, CRE-luciferase reporter, cherry pick, dose response (AID 743342)
Conditions: bursicon antagonist, 4 h; series mostly up to 35 µM

Structure (SMILES)	outcome
C[C@@H]1CCCCO[C@H](CN(C)CC2CCCCC2)[C@H](C)CN([C@H](C)CO)C(=O)c2cc(NS(=O)(=O)c3ccccc3)ccc2O1	inactive
Cc1ccc(S(=O)(=O)Nc2ccc3c(c2)C(=O)N([C@H](C)CO)C[C@@H](C)[C@H](CN(C)S(=O)(=O)c2cccs2)OCCCC[C@@H](C)O3)cc1	inactive
CC(C)NC(=O)Nc1ccc2c(c1)C(=O)N([C@H](C)CO)C[C@@H](C)[C@H](CN(C)S(C)(=O)=O)OCCCC[C@H](C)O2	inactive
COc1ccc(S(=O)(=O)Nc2ccc3c(c2)C(=O)N([C@H](C)CO)C[C@H](C)[C@H](CN(C)S(=O)(=O)c2ccc(F)cc2)OCCCC[C@@H](C)O3)cc1	inactive
COc1ccc(S(=O)(=O)Nc2ccc3c(c2)C(=O)N([C@@H](C)CO)C[C@H](C)[C@@H](CN(C)C(=O)Nc2cccc4ccccc24)OCCCC[C@H](C)O3)cc1	inactive
COc1ccc(S(=O)(=O)Nc2ccc3c(c2)C(=O)N([C@@H](C)CO)C[C@@H](C)[C@H](CN(C)C(=O)Nc2cccc4ccccc24)OCCCC[C@H](C)O3)cc1	inactive
C[C@H](CO)N1C[C@H](C)[C@H](CN(C)C(=O)Cc2ccccc2)OCCCC[C@H](C)Oc2ccc(NC(=O)Nc3ccc(C(F)(F)F)cc3)cc2C1=O	inactive
C[C@@H]1CN([C@@H](C)CO)C(=O)c2cc(NS(C)(=O)=O)ccc2O[C@@H](C)CCCCO[C@@H]1CN(C)Cc1ccc(C(F)(F)F)cc1	inactive
Cc1noc(C)c1S(=O)(=O)Nc1ccc2c(c1)C(=O)N([C@H](C)CO)C[C@H](C)[C@H](CN(C)C(=O)Nc1ccc(F)cc1)OCCCC[C@@H](C)O2	inactive
